Assay outcomes: PubChem BioAssay, National Center for Advancing Translational Sciences (NCATS)
Sampled rows, rich in hits. Any-hit rate of the full collection: about 21%.
IL1B secr inh: blocks inflammasome-driven IL-1 beta release; THP-1 LPS/ATP IL-1B secretion, AlphaLISA, 16 h; stronger effect = lower value; activity change, % at 57.5 µM; 360,000 compounds, 4.7% hits; in the data active means activity change below about -50%; inconclusive means mostly about -30% to -49%; further: on the % scale 0 is the no-effect control and ±100 the full control effect
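THP-1 cells pretreated 1 hr with compounds (up to 57.5 uM final), then stimulated with LPS (250 ng/mL final) plus ATP (1.25 mM final); secreted IL-1B measured by AlphaLISA after 16 hr, decreased signal indicating inhibition.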
TDP1 cell CPT: growth inhibition of DT40 Tdp1-/-;hTDP1 cells with camptothecin (screen for TDP1 inhibitors). chicken DT40 Tdp1-/-;hTDP1 cells + 20 nM CPT, ATP luminescence, 48 h. Potency, µM (titrated, usually from 46.2 µM), for inactives: at the top dose activity change, negative = growth inhibition, usual class: inhibitors. 420,000 compounds, 12% hits. AID 686979; further: potency means the concentration at half of the fitted maximal effect; on the % scale 0 is the no-effect control and ±100 the full control effect; nearly all actives have a fitted effect of over 55% in size
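Cell growth measured by CellTiter-Glo luminescence after a minimum 48 h, 37 C compound exposure with 20 nM CPT in Tdp1-knockout DT40 cells stably expressing hTDP1, seeded 400/well; qHTS titration format.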
D3 antag: antagonists of human D3 dopamine receptor; P35462; D3R cells, DiscoveRx beta-arrestin luminescence, antagonist mode; stronger effect = lower value; 360,000 compounds, 2.5% hits; max response, negative = inhibition, %; in the data active means max response below about -50%; inconclusive means no clear call, values can overlap the other calls; further: on the % scale 0 is the no-effect control and ±100 the full control effect
Target sequence (P35462 whole entry, looked up): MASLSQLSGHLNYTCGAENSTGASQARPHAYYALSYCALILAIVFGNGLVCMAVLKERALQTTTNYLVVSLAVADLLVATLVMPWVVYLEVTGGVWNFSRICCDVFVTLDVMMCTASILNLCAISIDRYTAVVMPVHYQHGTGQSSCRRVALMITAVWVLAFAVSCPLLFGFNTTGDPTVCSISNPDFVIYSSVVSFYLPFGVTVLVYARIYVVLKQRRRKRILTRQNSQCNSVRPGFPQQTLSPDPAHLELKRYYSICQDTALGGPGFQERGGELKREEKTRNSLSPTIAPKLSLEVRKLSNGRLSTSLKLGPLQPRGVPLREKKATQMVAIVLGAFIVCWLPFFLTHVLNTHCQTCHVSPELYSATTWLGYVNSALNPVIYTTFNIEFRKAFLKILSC
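Cells expressing the human receptor were seeded at 1500 cells/well, incubated overnight at 37 degrees C in 5% CO2, then exposed to library compounds with dopamine controls for 90 minutes at 37 degrees C before luminescent detection.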
D3 ag: D3 dopamine receptor (human) agonism; P35462; D3R DiscoveRx beta-arrestin cells, luminescence, 90 min; max activation, %; 410,000 compounds, 0.58% hits; AID 652048; in the data active means max activation above about 30%; further: 0% is about no effect
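Agonist mode: compounds and dopamine controls were applied to plated cells for 90 min at 37 degrees C after an overnight attachment at 1500 cells/well. Luminescent read-out followed 30 - 60 minutes at room temperature with DiscoveRx detection reagent.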
ClpP mod: qHTS Assay for Activators of ClpP. purified B. subtilis ClpP, FRET peptide cleavage, 20 min. Potency, µM (doses to about 57.5 µM), without a hit: at the top dose activity change, negative = active. 340,000 compounds, 1.9% hits; active means well fitted falling curve with a large enough effect; inconclusive means small, poorly fitted or top-dose-only effect; inactive means no such curve, though single readings can be large or run the other way; further: potency means the concentration at half of the fitted maximal effect; the source files actives as falling curves though it sought activators and does not explain the sign; nearly all actives have a fitted effect of over 65% in size
Target sequence (P80244 whole entry, looked up): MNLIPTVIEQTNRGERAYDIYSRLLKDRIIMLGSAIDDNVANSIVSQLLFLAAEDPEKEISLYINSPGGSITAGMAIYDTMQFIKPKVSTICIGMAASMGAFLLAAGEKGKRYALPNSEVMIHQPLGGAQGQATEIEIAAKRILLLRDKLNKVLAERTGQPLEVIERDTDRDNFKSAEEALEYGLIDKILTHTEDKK
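Buffer: 100 mM Tris/HCl pH8, 100 mM KCl, 0.05% low protease BSA, 2.5% glycerol, 0.01% Tween-20. ClpP 10 microg/mL final; 20 min RT; delta FRET normalized to ADEP and DMSO controls.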
TDP1 cell noCPT: qHTS for Inhibitors of human tyrosyl-DNA phosphodiesterase 1 (TDP1): qHTS in cells in absence of CPT; DT40 Tdp1-/- hTDP1 cells, no CPT, ATP luminescence, 48 h; Potency, µM (top dose mostly 46.2 µM), inactives show top-dose activity change, negative = growth inhibition, usual class: inhibitors; 420,000 compounds, 15% hits; AID 686978, 2013; further: potency means the concentration at half of the fitted maximal effect; on the % scale 0 is the no-effect control and ±100 the full control effect; nearly all actives have a fitted effect of over 55% in size
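Compound effects on proliferation are scored in DT40 Tdp1-/-;hTDP1 cells in the absence of CPT. ATP levels (CellTiter-Glo luminescence) are recorded after a ≥48 hr, 37 °C incubation.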
An asterisk follows results filed as active; i = inactive; ? = inconclusive; nt = no result shown. Unless noted, the call rests on the fitted dose curve; in most records, active means well fitted inhibition curve with a large enough effect; inconclusive means small, poorly fitted or top-dose-only effect; inactive means flat fitted curve, though single readings scatter.

SMILES	IL1B secr inh	TDP1 cell CPT	D3 antag	D3 ag	ClpP mod	TDP1 cell noCPT
COc1ccc(Nc2nc(N)nc(CSC(=S)N3CCN(C)CC3)n2)cc1	-11	-14%	10	-2	0%	?
CCCCCc1c(C)nc(Nc2nc(C)c3cc(OC)ccc3n2)[nH]c1=O	-22	13µM*	-2	-7	0%	16µM*
COc1ccc(C(=O)NCc2nnc(SCC(=O)Nc3ccc(C)cc3)n2-c2ccccc2)cc1	nt	?	nt	-13	0%	-24%
O=C(O)c1ccccc1NS(=O)(=O)c1ccc2c(c1)OCCO2	5	1%	-16	-1	nt	1%
COc1ccc(CCN2C(=O)N(c3ccc(F)cc3)C(=O)C2CC(=O)Nc2ccc(OC)cc2)cc1 (centres undefined)	nt	12µM*	nt	7	0%	?
CO[C@H]1C[C@@H]2CC[C@@H](C)[C@@](O)(O2)C(=O)C(=O)N2CCCC[C@H]2C(=O)O[C@H]([C@H](C)C[C@@H]2CC[C@@H](O)[C@H](OC)C2)CC(=O)[C@H](C)/C=C(\C)[C@@H](O)[C@@H](OC)C(=O)[C@H](C)C[C@H](C)/C=C/C=C/C=C/1C	nt	4.5µM*	nt	nt	-1%	?
CC[C@H]1OC(=O)[C@H](C)[C@@H](O[C@H]2C[C@@](C)(OC)[C@@H](O)[C@H](C)O2)[C@H](C)[C@@H](O[C@@H]2O[C@H](C)C[C@H](N(C)C)[C@H]2O)[C@](C)(O)C[C@@H](C)/C(=N\OCOCCOC)[C@H](C)[C@@H](O)[C@]1(C)O	nt	?	nt	5	nt	?
COc1ccc(Cl)cc1NC(=O)CNc1ccccc1CN(C)C1CCCCC1	-214*	?	-15	-12	nt	?
Cc1ccccc1CC(=O)Nc1ccc2c(c1)c(=O)n(C)n2-c1cccs1	0	?	-4	-13	-20%	3.3µM*
CN(C)c1ccnc2sc(C(=O)NCc3ccccc3)c(N)c12	nt	16µM*	-21	-10	-5%	?
COc1ccc(NC(=O)c2c(NCc3cccs3)sc3c2CCCC3)c(OC)c1	nt	16µM*	nt	-18	1%	16µM*
Cc1cccc(C)c1-n1nnnc1C(c1ccnc2ccccc12)N1CCN(C/C=C/c2ccccc2)CC1 (centres undefined)	-17	9.2µM*	-116*	-14	2%	8.2µM*
Cc1cnc(CNc2cc(-c3ccc(C(=O)N(C)C)cc3)ncn2)cn1	nt	5%	nt	nt	nt	20%
COc1c(Cl)ccc(Cl)c1C(=O)NC(=S)N1CCOCC1	9	-6%	5	15	nt	?
Cc1ccc(S(=O)(=O)NCCC(=O)N2CC(C)OC(C)C2)cc1C (centres undefined)	1	7%	18	6	-3%	0%
CN(C)c1ccc(/C=C/c2ccc3ccccc3n2)cc1	27	18µM*	13	-1	-9%	12µM*
Cc1ccc(OCC(=O)Nc2ccccc2C(=O)N2CCCCC2)cc1	7	-27%	3	0	-1%	-25%
CSc1ccc(C2=C/C(=C3/SC(=S)NC3=O)c3ccccc3O2)cc1	-1	?	-8	7	nt	?
C[N+]1(CC(=O)c2ccc(I)cc2)CCOCC1	nt	-19%	nt	nt	0%	-4%
CC(=O)Nc1sc(C)c(C)c1C(=O)OCC(=O)Nc1ccccc1	-4	?	?	-7	-6%	-17%
CCOC(=O)c1ccc(NC(=O)CSc2nc3ncccc3[nH]2)cc1	-13	?	-8	-10	-2%	21µM*
O=C(N=Nc1c(O)[nH]c2ccccc12)c1cccc(S(=O)(=O)N2CCCCC2)c1	32	-13%	-16	-15	1%	1%
Cn1c(CC(=O)Nc2ccc(F)cc2)c(Sc2ccccc2)c2ccccc21	30	?	?	-14	0%	-16%
COc1cc(C2c3cc4c(cc3C(OC3OC5COC(c6cccs6)OC5C(O)C3O)C3COC(=O)C23)OCO4)cc(OC)c1O (centres undefined)	15	0.023µM*	4	-9	0%	0.026µM*
O=C(c1ccc2c(c1)N(Cc1ccc(F)cc1)C(=O)c1ccccc1S2(=O)=O)N1CCN(Cc2ccccc2)CC1	nt	12µM*	nt	-9	0%	8.2µM*
SMILES	IL1B secr inh	TDP1 cell CPT	D3 antag	D3 ag	ClpP mod	TDP1 cell noCPT
CC(=O)Nc1ccc(NC(=O)/C=C/c2ccc3c(c2)OCO3)cc1	13	-5%	10	-1	nt	-4%
O=C(O)c1ccc(/C=C/C(=O)c2ccc3c(c2)OCCCO3)cc1	-103*	?	?	-5	nt	23µM*
O=Cc1ccccc1C=O	nt	9.4µM*	nt	-7	nt	?
CCn1c(=O)cc(OCC(=O)O)c2ccccc21	22	4%	15	2	-14%	3%
O=C(CSc1nc2ccccc2o1)NCC1CCCO1 (centres undefined)	2	-8%	6	-1	2%	6%
COc1ccc(/C=C/C(=O)Nc2ccncc2)cc1OC	-22	-20%	3	6	nt	-24%
CCN(CC(=O)Nc1c(F)cccc1F)C(=O)CNC(=O)c1ccc(Br)o1	12	-11%	23	-10	-1%	-8%
Cc1onc(-c2ccccc2)c1C(=O)NNC(=S)NC(=O)c1ccc2c(c1)OCO2	58	-94%	10	22	nt	1.6µM*
Cc1cc(Cl)ccc1OCC(=O)N(Cc1sccc1C)C1CCS(=O)(=O)C1 (centres undefined)	nt	23µM*	nt	-7	-3%	18µM*
Cc1cccc(NC(=O)C2CCCN(S(=O)(=O)c3cccc4cccnc34)C2)c1 (centres undefined)	-9	18µM*	-10	-6	-3%	23µM*
O=S(=O)(Nc1ccc(Nc2ccccc2)cc1)c1ccc(F)cc1	?	?	?	6	nt	?
COc1cc(-c2cc(C(=O)N3CCN(c4ccccn4)CC3)c3ccccc3n2)cc(OC)c1OC	?	?	14	0	-14%	23µM*
CCN(CC)C(=O)COc1ccc2c(c1)C(=O)CC(C)(C)O2	31	-18%	19	7	4%	2%
COc1cc(NC(=O)C(CC(C)C)NS(=O)(=O)c2ccc3c(c2)CCN3C(C)=O)cc(OC)c1 (centres undefined)	nt	-25%	nt	3	0%	3%
CN(C)/C=N/NC(=O)C1Cc2c(ccc3ccccc23)O1 (centres undefined)	-24	-10%	?	-1	-3%	-3%
